From PubChem BioAssay AID1159580 (chemical genetic matrix, 2015)
Screen size: about 5,500 compounds; about 2,000 (36%) were called active. About 18% were inconclusive and are not listed. No stated cut-off is given here; in the data, active means normalized growth mostly below about 0.91 (no sharp cut-off); inconclusive means no clear call, values can overlap the other calls; inactive means mostly above about 0.92. The list shows a part of the results.

Experiment: chemical genetic growth profiling, strain panel (AID 1159580);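 further: tested at 20 µM; growth read once vehicle control cultures reached saturation at 30 °C; 1 = growth at the plate median or of vehicle wells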
Conditions: growth OD

Measured: normalized growth

COc1cc2c(cc1OC)C1C(=O)c3c(cc4c(c3O)C=CC(C)(C)O4)OC1CO2 (configuration not stated)
inactive: S. cerevisiae deletion strains, locus YBR021W, strain FUR4, stronger effect = lower value 1 | S. cerevisiae deletion strains, locus YBR229C, strain ROT2, stronger effect = lower value 1.02 | S. cerevisiae deletion strains, locus YCL029C, strain bik1, stronger effect = lower value 1.03 | S. cerevisiae deletion strains, locus YDL035C, strain GPR1, stronger effect = lower value 1.03 | S. cerevisiae deletion strains, locus YDL074C, strain BRE1, stronger effect = lower value 1.13 | S. cerevisiae deletion strains, locus YDL101C, strain DUN1, stronger effect = lower value 1.01 | S. cerevisiae deletion strains, locus YDL134C, strain PPH21, stronger effect = lower value 1 | S. cerevisiae deletion strains, locus YDL185W, strain tfp1, stronger effect = lower value 1.02 | S. cerevisiae deletion strains, locus YDL192W, strain arf1, stronger effect = lower value 0.996 | S. cerevisiae deletion strains, locus YDR101C, strain arx1, stronger effect = lower value 0.99 | S. cerevisiae deletion strains, locus YDR162C, strain NBP2, stronger effect = lower value 1.03 | S. cerevisiae deletion strains, locus YDR318W, strain mcm21, stronger effect = lower value 1.02 | S. cerevisiae deletion strains, locus YDR388W, stronger effect = lower value 1.02 | S. cerevisiae deletion strains, locus YDR502C, strain sam2, stronger effect = lower value 1.02 | S. cerevisiae deletion strains, locus YER110C, stronger effect = lower value 1.02 | S. cerevisiae deletion strains, locus YER155C, strain BEM2, stronger effect = lower value 1.04 | S. cerevisiae deletion strains, locus YER167W, strain BCK2, stronger effect = lower value 1.01 | S. cerevisiae deletion strains, locus YGL078C, strain dbp3, stronger effect = lower value 1.01 | S. cerevisiae deletion strains, locus YGL086W, strain mad1, stronger effect = lower value 1.01 | S. cerevisiae deletion strains, locus YGL248W, strain PDE1, stronger effect = lower value 1.03 | S. cerevisiae deletion strains, locus YGR135W, strain pre9, stronger effect = lower value 1.06 | S. cerevisiae deletion strains, locus YGR252W, strain gcn5, stronger effect = lower value 1.08 | S. cerevisiae deletion strains, locus YHR079C, strain IRE1 (second series), stronger effect = lower value 1.02 | S. cerevisiae deletion strains, locus YHR094C, strain hxt1, stronger effect = lower value 1.03 | S. cerevisiae deletion strains, locus YHR129C, strain ARP1, stronger effect = lower value 1.02 | S. cerevisiae deletion strains, locus YHR200W, strain rpn10, stronger effect = lower value 1.02 | S. cerevisiae deletion strains, locus YIL066C, strain RNR3, stronger effect = lower value 1 | S. cerevisiae deletion strains, locus YIL073C, strain SPO22, stronger effect = lower value 1.28 | S. cerevisiae deletion strains, locus YIL125W, strain kgd1, stronger effect = lower value 1 | S. cerevisiae deletion strains, locus YIR030C, strain dcg1, stronger effect = lower value 1.02 | S. cerevisiae deletion strains, locus YJL095W, strain BCK1, stronger effect = lower value 1.05 | S. cerevisiae deletion strains, locus YJL134W, strain LCB3, stronger effect = lower value 1.01 | S. cerevisiae deletion strains, locus YJL168C, strain set2, stronger effect = lower value 1.03 | S. cerevisiae deletion strains, locus YJL187C, strain SWE1 (second series), stronger effect = lower value 1.01 | S. cerevisiae deletion strains, locus YKL009W, strain mrt4, stronger effect = lower value 1.04 | S. cerevisiae deletion strains, locus YKL068W, stronger effect = lower value 1.01 | S. cerevisiae deletion strains, locus YKL085W, strain MDH1 (second series), stronger effect = lower value 1.01 | S. cerevisiae deletion strains, locus YKL085W, strain MDH1, stronger effect = lower value 1.01 | S. cerevisiae deletion strains, locus YKL190W, strain CNB1, stronger effect = lower value 1 | S. cerevisiae deletion strains, locus YLR039C, strain RIC1, stronger effect = lower value 0.992 | S. cerevisiae deletion strains, locus YLR058C, strain SHM2, stronger effect = lower value 1.01 | S. cerevisiae deletion strains, locus YLR102C, strain apc9, stronger effect = lower value 1.02 | S. cerevisiae deletion strains, locus YLR262C, strain YPT6, stronger effect = lower value 0.991 | S. cerevisiae deletion strains, locus YLR268W, strain sec22, stronger effect = lower value 1.02 | S. cerevisiae deletion strains, locus YLR342W, strain FKS1 (second series), stronger effect = lower value 0.961 | S. cerevisiae deletion strains, locus YLR371W, strain rom2, stronger effect = lower value 1.03 | S. cerevisiae deletion strains, locus YLR418C, strain cdc73, stronger effect = lower value 1.13 | S. cerevisiae deletion strains, locus YML016C, strain PPZ1, stronger effect = lower value 0.996 | S. cerevisiae deletion strains, locus YML032C, strain rad52, stronger effect = lower value 0.998 | S. cerevisiae deletion strains, locus YML124C, strain tub3, stronger effect = lower value 1.02 | S. cerevisiae deletion strains, locus YMR078C, strain ctf18, stronger effect = lower value 1.02 | S. cerevisiae deletion strains, locus YMR223W, strain ubp8, stronger effect = lower value 1.01 | S. cerevisiae deletion strains, locus YMR307W, strain GAS1, stronger effect = lower value 1.18 | S. cerevisiae deletion strains, locus YNL067W, strain RPL9B, stronger effect = lower value 1.01 | S. cerevisiae deletion strains, locus YNL153C, strain GIM3, stronger effect = lower value 1.04 | S. cerevisiae deletion strains, locus YNL233W, strain BNI4, stronger effect = lower value 1.06 | S. cerevisiae deletion strains, locus YNL250W, strain rad50, stronger effect = lower value 1.05 | S. cerevisiae deletion strains, locus YNL271C, strain bni1, stronger effect = lower value 1.01 | S. cerevisiae deletion strains, locus YNL298W, strain CLA4, stronger effect = lower value 1 | S. cerevisiae deletion strains, locus YNL307C, strain MCK1, stronger effect = lower value 1.03 | S. cerevisiae deletion strains, locus YNR052C, strain pop2, stronger effect = lower value 1.04 | S. cerevisiae deletion strains, locus YOL012C, strain htz1 0.98 | S. cerevisiae deletion strains, locus YOL147C, strain pex11, stronger effect = lower value 1.01 | S. cerevisiae deletion strains, locus YOR061W, strain CKA2, stronger effect = lower value 1 | S. cerevisiae deletion strains, locus YOR069W, strain VPS5, stronger effect = lower value 1.01 | S. cerevisiae deletion strains, locus YOR136W, strain idh2, stronger effect = lower value 1.06 | S. cerevisiae deletion strains, locus YOR144C, strain elg1, stronger effect = lower value 1.01 | S. cerevisiae deletion strains, locus YOR184W, strain ser1, stronger effect = lower value 0.99 | S. cerevisiae deletion strains, locus YOR316C, strain cot1, stronger effect = lower value 1.02 | S. cerevisiae deletion strains, locus YPR119W, strain clb2, stronger effect = lower value 1.02 | S. cerevisiae deletion strains, locus YPR141C, strain kar3, stronger effect = lower value 1 | S. cerevisiae deletion strains, locus YPR163C, strain tif3, stronger effect = lower value 1.03 | S. cerevisiae deletion strains, locus YPR167C, strain met16, stronger effect = lower value 1.01 | S. cerevisiae deletion strains, strain wtn01, stronger effect = lower value 0.989 | S. cerevisiae strains, strain wild type, stronger effect = lower value 1.02
active: S. cerevisiae deletion strains, locus YGR229C, strain SMI1, stronger effect = lower value 1.3 [resistant] | S. cerevisiae deletion strains, locus YKR001C, strain vps1, stronger effect = lower value 0.724
